# According to PubChem BioAssay AID485270 (The Scripps Research Institute Molecular Screening Center, 2010):
# Among all 330,000 compounds or so, about 5,800 (1.8%) were called active. Cut-off read from the data, not from the text of the source: active = inhibition mostly above about 38% (no sharp cut-off); inactive = mostly below about 40%. This excerpt belongs to a sample that is enriched for actives.
# Target: Orexin/Hypocretin receptor type 1 (Homo sapiens) (UniProt O43613)
# Assay: antagonists of human orexin 1 receptor (OX1R) (AID 485270);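 note: 0% = agonist challenge alone and 100% = reference antagonist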
# Settings: OX1R-expressing cells, FRET antagonist read-out; at 6.6 µM; active compounds read high
# Sequence of Orexin/Hypocretin receptor type 1 (Homo sapiens) (O43613 whole entry, looked up): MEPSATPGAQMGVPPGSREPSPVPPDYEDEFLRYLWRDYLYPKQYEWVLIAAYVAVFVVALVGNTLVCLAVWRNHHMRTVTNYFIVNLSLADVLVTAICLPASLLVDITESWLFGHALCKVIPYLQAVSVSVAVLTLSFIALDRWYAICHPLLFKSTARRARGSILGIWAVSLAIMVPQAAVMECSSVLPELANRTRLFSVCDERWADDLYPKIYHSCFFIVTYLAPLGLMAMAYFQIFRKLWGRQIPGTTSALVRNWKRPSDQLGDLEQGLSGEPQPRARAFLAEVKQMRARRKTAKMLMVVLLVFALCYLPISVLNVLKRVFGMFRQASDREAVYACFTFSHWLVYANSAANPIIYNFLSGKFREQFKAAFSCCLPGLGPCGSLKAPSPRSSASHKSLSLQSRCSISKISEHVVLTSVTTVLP
row,SMILES,inhibition
1,CC(C)N(C(=O)[C@H]1C[C@H](CC(=O)NCCC2=CCCCC2)C(=O)N2CCc3c([nH]c4cc(CCC(=O)N(C)C)ccc34)[C@]12C)C(C)C,10.8% (inactive)
2,COc1ccc2[nH]c3c(c2c1)CCN1C(=O)C(CC(=O)NCCCN(C)C)C[C@H](C(=O)N2CCOCC2)[C@@]31CCC1CCCC1 (stereo not given in full),-1.98% (inactive)
3,O=C(CC1SC(N2CCOCC2)=NC1=O)Nc1ccccc1F (stereo not given),-1.73% (inactive)
4,O=C(c1ccncc1)c1ccc([N+](=O)[O-])cc1,163% (active)
5,CN(c1ccccc1)S(=O)(=O)c1ccc(C(=O)N2CCN(c3ccccc3Cl)CC2)cc1,9.4% (inactive)
6,O=C1CCC[C@@H]2CC(N3CCCCC3)C[C@@H]3CCN1[C@H]23 (stereo not given in full),5.93% (inactive)
7,CCN(CC(=O)NCc1ccc(F)cc1)S(=O)(=O)c1ccc(Cl)s1,6.16% (inactive)
8,Cn1cncc1C#Cc1c(-c2ccsc2)sc2ccccc12,10.4% (inactive)
9,O=C(COC(=O)c1ccccc1O)NCc1ccco1,9.75% (inactive)
10,O=c1[nH]c(-c2ccccc2)c(-c2ccccc2)[nH]1,8.25% (inactive)
11,COc1ccc(/C=C2\SC(=O)N(CCC(=O)NCCCn3ccnc3)C2=O)cc1,33.5% (inactive)
12,O=C(N/N=C/c1ccc2c(c1)OCO2)C(=O)N1CCCC1,15% (inactive)
13,O=C1c2cccc3cccc(c23)C(=O)N1c1cccc(O)c1,26.1% (inactive)
14,CCOc1ccc(Br)cc1S(=O)(=O)Nc1ccc(S(=O)(=O)Nc2cc(C)on2)cc1,-0.05% (inactive)
15,O=C(NCCCCCCNC(=O)NCc1ccco1)NCc1ccco1,10.8% (inactive)
16,O=C(NCCCN1CCOCC1)c1ccc([N+](=O)[O-])cc1[N+](=O)[O-],70.3% (active)
17,O=C(COC(=O)c1ccc(O)cc1O)c1ccc2c(c1)OCCO2,9.27% (inactive)
18,COC(=O)c1ccc(/C=C/c2c(-c3ccc(OC)cc3)sc3ccccc23)cc1,5.48% (inactive)
19,Fc1ccc(-n2c(Cc3ccccc3)nnc2SCc2nc(-c3ccc(Cl)cc3)no2)cc1,35% (active)
20,O=C(Nc1cccc(S(=O)(=O)N2CCCCC2)c1)c1cncc(Br)c1,-0.59% (inactive)
21,CCOC(=O)C/C(C)=N\Nc1ccc([N+](=O)[O-])cc1[N+](=O)[O-],55.3% (active)
22,Cn1c(/C(C#N)=C2/CCCCCN2)nc2ccccc21,11.5% (inactive)
23,CCOC(=O)C1CCN(c2ccc(C(=O)O)cc2[N+](=O)[O-])CC1,57.8% (inactive)
24,COc1ccc(CCNC(=O)NS(=O)(=O)c2ccc(C)cc2)cc1OC,-2.44% (inactive)
25,Cc1ccc(CCNC(=O)C2CCN(S(=O)(=O)N3CCCC3)CC2)cc1,6.73% (inactive)
26,COc1ccc(C(=O)C(C)OC(=O)c2cccc(S(=O)(=O)Nc3c(C)n(C)n(-c4ccccc4)c3=O)c2)cc1 (stereo not given),41.2% (active)
27,Cc1cccn2c(=O)c3cc(C(=O)NCC4CCCO4)c(=N)n(Cc4ccc(F)cc4)c3nc12 (stereo not given),41.5% (inactive)
28,O=C(OCC(=O)N1CCN(c2ccccc2)CC1)c1ccc([N+](=O)[O-])s1,42.6% (active)

row,SMILES,inhibition
1,COc1cc(SC#N)ccc1N=Cc1c(C)[nH]n(-c2ccc(C)cc2)c1=O,14.1% (inactive)
2,O=C(NCCCN1CCOCC1)c1cn(-c2ccccc2)nc1-c1ccc(F)cc1,1.24% (inactive)
3,COc1ccc(N2CCN(c3ccc([N+](=O)[O-])cc3Cl)CC2)cc1,11.7% (inactive)
4,CN(C)C(=O)CCc1ccc2c3c([nH]c2c1)[C@]1(CCC2CCCC2)[C@@H](C(=O)N2CCOCC2)C[C@H](CC(=O)NCc2ccco2)C(=O)N1CC3,5.29% (inactive)
5,COc1ccc(Br)cc1CN(C)C(=O)C1CC(=O)N(C2CCCC2)C1 (stereo not given),8.23% (inactive)
6,CCn1c(O)c(N=NC(=O)c2cccc(S(=O)(=O)N3CCCCC3)c2)c2ccccc21,11% (inactive)
7,O=C(N/N=C/c1ccc(Cl)c(Cl)c1)c1ccc2nc[nH]c2c1,31.8% (inactive)
8,O=C(N/N=C/c1c[nH]c2ccccc12)c1cc2ccccc2o1,65.5% (active)
9,COc1ccc(S(=O)(=O)Nc2ccccc2C(=O)N2CCCC2)cc1C,15.3% (inactive)
10,CCn1c(=N)c(C(=O)NCCCOC)cc2c(=O)n3cccc(C)c3nc21,141% (active)
11,Cc1cccn2c(=O)c3cc(C(=O)NCCN4CCOCC4)c(=N)n(Cc4cccnc4)c3nc12,69.1% (active)
12,CC1=NN(c2ccccc2)C(=O)C1C(=O)c1ccc([N+](=O)[O-])cc1 (stereo not given),33.4% (inactive)
13,COc1ccc(/C=N/NC(=O)c2ccc3c(c2)OCCO3)c(OC)c1,22.9% (inactive)
14,CCc1nnc(NC(=O)CSCc2cc(=O)n3cc(C)sc3n2)s1,8.1% (inactive)
15,Cc1noc(C)c1S(=O)(=O)N(C)C[C@H]1Oc2c(NC(=O)Nc3ccc4c(c3)OCO4)cccc2C(=O)N([C@H](C)CO)C[C@@H]1C,2.76% (inactive)
16,CC(C)COc1ccc(C(=O)NNC(=O)CCC(=O)c2cccs2)cc1,2.01% (inactive)
17,O=C(CSc1nc2ccccc2c(=O)n1-c1ccccc1F)N1CCOCC1,16.2% (inactive)
18,O=C(CC1CCCCC1)NCc1ccccc1,7.66% (inactive)
19,O=[N+]([O-])c1c(NCCO)cc(Sc2nc3ccccc3s2)c2nonc12,90.3% (active)
20,COc1ccc(-c2nc3cnccn3c2NC2CCCCC2)cc1-c1cccc(Cl)c1,14.3% (inactive)
21,O=C(N/N=C/c1ccc([N+](=O)[O-])cc1)C(=O)N1CCCC1,45.8% (active)
22,O=C(CSc1nnc(-c2ccc([N+](=O)[O-])cc2)o1)Nc1ccccn1,20.6% (inactive)
23,Cn1c(-c2ccco2)nc2cc3ccccc3cc21,68.2% (active)
24,O=C1C=CN2CCCC2CC1 (stereo not given),13.3% (inactive)
25,Cc1cc(-c2ccc(C)c(S(=O)(=O)Nc3ccc(S(N)(=O)=O)cc3)c2)on1,14.9% (inactive)
26,Cc1ccc2nc3c(cc(C(=O)NCCc4ccccc4)c(=N)n3CC3CCCO3)c(=O)n2c1 (stereo not given),57.5% (active)
27,Cc1onc(-c2c(F)cccc2Cl)c1C(=O)OCC(=O)N1C(C)CCCC1C (stereo not given),17.2% (inactive)
